{
  "source": "PubChem BioAssay (NCATS)",
  "note": "Records with an inconclusive call do not appear. A call without a number means that no potency is given here. The source made the active and inactive calls. The call rests on the fitted dose curve; in most records, active means well fitted curve in the direction sought with a large enough effect; inconclusive means small, poorly fitted or top-dose-only effect, or another doubt; inactive means no such curve, though single readings can be large; an effect the other way counts as inactive or inconclusive.",
  "data": [
    {"test": "qHTS for Inhibitors of ATXN expression: Validation of Cytotoxic Assay (AID 588349)", "conditions": "cytotoxicity counter-screen for ATXN expression inhibitors, cell viability; series mostly up to 57.1 µM", "outline": "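Read-out: ATP-based luminescence (CellTiter Glo) reflecting viability of HEK293 cells after 72 hr incubation at 37 degrees C with a concentration series of each compound.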", "values": [
      {"compound": "S=C(NC1CCCCC1)N1CCC(c2cnc[nH]2)CC1", "outcome": "inactive"},
      {"compound": "Cc1nccc2c1[nH]c1ccccc12", "outcome": "inactive"},
      {"compound": "CNCCc1c[nH]c2ccc(O)cc12", "outcome": "inactive"},
      {"compound": "CC(=O)NCCc1c[nH]c2ccccc12", "outcome": "inactive"},
      {"compound": "CCCCc1ccc(C(=O)O)nc1", "outcome": "inactive"},
      {"compound": "CC1=NN=C(c2ccc(N)cc2)c2cc3c(cc2C1)OCO3", "outcome": "inactive"},
      {"compound": "NC(=NCCC[C@H](N)C(=O)O)N[N+](=O)[O-]", "outcome": "inactive"},
      {"compound": "NCc1cc(=O)[nH]o1", "outcome": "inactive"},
      {"compound": "NCCc1c[nH]c2ccc(O)cc12", "outcome": "inactive"},
      {"compound": "C[C@@H](N)Cc1cnc[nH]1", "outcome": "inactive"},
      {"compound": "COC(=O)[C@@H](N)CCCN=C(N)N[N+](=O)[O-]", "outcome": "inactive"},
      {"compound": "C#CCOC(=O)C1=CCCN(C)C1", "outcome": "inactive"},
      {"compound": "CCCN(CCC)[C@@H]1CCc2ccc(O)cc2C1", "outcome": "inactive"}
    ]},
    {"test": "qHTS for Inhibitors of ATXN expression: Validation (AID 588378); further: nearly all actives have a fitted effect of over 75% in size; further: potency means the concentration at half of the fitted maximal effect", "conditions": "cell-based ATXN2 expression reporter assay, luminescence; series mostly up to 57.1 µM", "outline": "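Luciferase luminescence (Bright-Glo) from an ATXN2-FFLuc HEK293 line after 24 h compound exposure at 37 °C, preceded by a CellTiter-Fluor fluorescence viability read. Serial dilutions of a reference ATXN2 inhibitor and a luciferase inhibitor served as controls.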", "values": [
      {"compound": "S=C(NC1CCCCC1)N1CCC(c2cnc[nH]2)CC1", "Potency": "inactive"},
      {"compound": "C=CCN1CC[C@]23CCCCC2[C@H]1Cc1ccc(O)cc13", "note": "(stereo partly specified)", "Potency": "inactive"},
      {"compound": "Cc1nccc2c1[nH]c1ccccc12", "Potency": "inactive"},
      {"compound": "Cc1c(C(=O)c2cccc3ccccc23)c2cccc3c2n1[C@H](CN1CCOCC1)CO3", "Potency": "15.8 µM (active)"},
      {"compound": "CNCCc1c[nH]c2ccc(O)cc12", "Potency": "inactive"},
      {"compound": "CC(=O)NCCc1c[nH]c2ccccc12", "Potency": "inactive"},
      {"compound": "CCCCc1ccc(C(=O)O)nc1", "Potency": "inactive"},
      {"compound": "CC1=NN=C(c2ccc(N)cc2)c2cc3c(cc2C1)OCO3", "Potency": "inactive"},
      {"compound": "NC(=NCCC[C@H](N)C(=O)O)N[N+](=O)[O-]", "Potency": "inactive"},
      {"compound": "CC[C@@]1(O)C(=O)OCc2c1cc1n(c2=O)Cc2cc3ccccc3nc2-1", "Potency": "inactive"},
      {"compound": "NCc1cc(=O)[nH]o1", "Potency": "inactive"},
      {"compound": "NCCc1c[nH]c2ccc(O)cc12", "Potency": "inactive"},
      {"compound": "C[C@@H](N)Cc1cnc[nH]1", "Potency": "inactive"},
      {"compound": "COC(=O)[C@@H](N)CCCN=C(N)N[N+](=O)[O-]", "Potency": "inactive"},
      {"compound": "CN[C@@H]1C[C@@H](c2ccc(Cl)c(Cl)c2)c2ccccc21", "Potency": "20 µM (active)"},
      {"compound": "Oc1ccc2c3c1O[C@H]1c4[nH]c5c(c4C[C@@]4(O)[C@@H](C2)N(CC2CC2)CC[C@]314)C[C@@]1(O)[C@H]2Cc3ccc(O)c4c3[C@@]1(CCN2CC1CC1)[C@H]5O4", "Potency": "inactive"},
      {"compound": "C#CCOC(=O)C1=CCCN(C)C1", "Potency": "inactive"},
      {"compound": "CCCN(CCC)[C@@H]1CCc2ccc(O)cc2C1", "Potency": "inactive"}
    ]}
  ]
}
